Each structure is given as a SMILES string. In all, about 39,000 compounds went through this assay and about 220 (0.56%) showed activity. What follows is part of a selection rich in actives, with near analogues and random picks from the rest. A number with no mark means an inactive call.
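Note: Wild-type cells incubated without shaking, value is the mean of two biological replicates.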

The subject of the assay is Escherichia coli K-12 BW25113. The assay can be described thus: relative growth (OD600 normalised to plate interquartile mean) (fraction); higher = less growth inhibition, active = 0.2 or less. The following applies: 50 µM; LB; incubation time: overnight (16-24 h).
Regarding `Oc1ccc(Cl)cc1Cc1cc(Cl)ccc1O`, the relative growth is 0.398.
The same measure for `CCCN1CC(CSC)CC2c3cccc4[nH]cc(c34)CC21.CS(=O)(=O)O` (stereo unspecified): 1.15; for `CCCCCCCCCCCCCCCC[n+]1ccccc1`: 0.16 (active).
On to `CO[C@H]1C[C@H](O[C@H]2CC[C@]3(C=O)[C@H]4CC[C@]5(C)[C@@H](C6=CC(=O)OC6)CC[C@]5(O)[C@@H]4CC[C@]3(O)C2)O[C@H](C)[C@H]1O`, for which the relative growth is 0.98.
The same measure for `O=C1C=C2C(=CCOC2O)O1` (stereo unspecified): 0.0434 (active).
The same measure for `C[C@]12C(=O)OC(=O)[C@]1(C)[C@H]1CC[C@H]2O1`: 0.97.
In the case of `O=C1CCCC2C3CCCN4CCCC(CN12)C34` (stereo unspecified), the relative growth is 1.05.
As for `COc1cc2c(cc1OC)C13CCN4CC5=CCOC6CC(=O)N2C1C6C5CC43` (stereo unspecified), the relative growth is 1.05.
The value for `COc1ccc(C(CN(C)C)C2(O)CCCCC2)cc1.Cl` (stereo unspecified) was 1.14; that for `COc1cccc2c1C(=O)c1c(O)c3c(c(O)c1C2=O)C[C@@](O)(C(=O)CO)C[C@@H]3O[C@H]1C[C@H](N2CCO[C@H](OC)C2)[C@H](O)[C@H](C)O1` was 0.933.
The value for `Cc1cc(O)c2c(=O)c3c(O)cc(O)c4c5c(O)cc(O)c6c(=O)c7c(O)cc(C)c8c1c2c(c34)c(c78)c65` was 1.61.
`COC(=O)C[C@](O)(CCC(C)(C)O)C(=O)O[C@@H]1C(OC)=C[C@]23CCCN2CCc2cc4c(cc2[C@H]13)OCO4`: the relative growth was 1.02.
The value for `CC1OC(OC2CC(O)C3(CO)C4C(O)CC5(C)C(C6=CC(=O)OC6)CCC5(O)C4CCC3(O)C2)C(O)C(O)C1O.O.O.O.O.O.O.O.O` (stereo unspecified) was 1.01; that for `[NH2][Pt]1([NH2])[O]C(=O)C2(CCC2)C(=O)[O]1` was 0.958.
The value for `C[C@@]1(C(=O)O)[C@H]2CC[C@@H](O2)[C@@]1(C)C(=O)O` was 0.979; that for `CC(=O)OC1CCC2(C)C(CCC3C2CCC2(C)C(C4=CC(=O)OC4)C(OC(C)=O)CC32O)C1` (stereo unspecified) was 1.01; that for `NCC(=O)c1ccccc1` was 1.
Turning to `c1cnc2[nH]cc(CN3CCNCC3)c2c1`, the relative growth was 0.977.
The same measure for `C[C@@]12C(=O)OC(=O)[C@]1(C)[C@H]1CC[C@@H]2O1`: 0.933.
The same measure for `CN1[C@@H]2CC[C@H]1C[C@H](O)C2`: 1.
`COc1c(C[C@@H](C)O)c2c3c(C[C@@H](C)O)c(OC)c(=O)c4c(O)cc5c(c6c(cc(O)c(c1=O)c62)OCO5)c43`: the relative growth is 1.08.
The value for `CC(C)=CCCC1(C)C=Cc2c(O)c3c(c(CC=C(C)C)c2O1)OC12C(=CC4CC1C(C)(C)OC2(CC=C(C)C(=O)O)C4=O)C3=O` (stereo unspecified) was 1.01.
In the case of `CN(C)[C@@H]1C(=O)C(C(N)=O)=C(O)[C@@]2(O)C(O)=C3C(=O)c4c(O)cccc4[C@](C)(O)[C@H]3C[C@@H]12`, the relative growth was 0.0416 (active).
The value for `CCC(=O)CCCCC[C@@H]1NC(=O)[C@H]2CCCCN2C(=O)[C@H]([C@@H](C)CC)NC(=O)[C@H](Cc2cn(OC)c3ccccc23)NC1=O` was 0.957.
The value for `CCn1nc(-c2cccnc2)nc2c(=O)n(C)c(=O)nc1-2` was 0.846; that for `CN[C@@H]1[C@@H](O)[C@@H](O[C@@H]2[C@H](O)[C@@H](O[C@H]3O[C@H]([C@@H](C)O)[C@@H](O)[C@H](O)[C@H]3N)[C@H](N)C[C@@H]2N)OC[C@]1(C)O` was 0.484.
The same measure for `C[C@@H](N)Cc1ccc(O)cc1`: 0.992.
In the case of `CCOP(=S)(OCC)Oc1nc(Cl)c(Cl)cc1Cl`, the relative growth is 1.06.
The same measure for `Oc1cc(Cl)ccc1Oc1ccc(Cl)cc1Cl`: 0.0446 (active); for `CC(=O)OC1CC2(C)C(c3ccoc3)CC3OC32C2(C)C(=O)C(O)=C3C(C)(C)C(=O)C=CC3(C)C12` (stereo unspecified): 1.06.
The value for `CNC(=O)Oc1cccc2ccccc12` was 1.05; that for `Cc1nc(-c2ccc(-c3ccc(C(=O)N4CCc5cc6c(cc54)C4(CCN(C)CC4)CO6)cc3)c(C)c2)no1` was 0.932.
The same measure for `NNc1ccn([C@H]2O[C@@H](CO)[C@@H](O)[C@@H]2O)c(=O)n1`: 0.394; for `CN1C(=O)[C@@]23C[C@]4([C@@]56C[C@]78SS[C@](CO)(C(=O)N7[C@@H]5Nc5ccccc56)N(C)C8=O)c5ccccc5N[C@H]4N2C(=O)[C@@]1(CO)SS3`: 0.917; for `CC12CCC3C(CCC4(O)CC(O)CCC34C=O)C1(O)CCC2C1=CC(=O)OC1` (stereo unspecified): 0.972.
With `C=C1[C@@H](C)[C@H]2[C@H](Cc3ccccc3)NC(=O)[C@]23[C@H](OC(C)=O)/C=C/[C@](C)(O)C(=O)[C@@H](C)C/C=C/[C@H]3[C@@H]1O`, the relative growth was 0.976.
The value for `OCCN(CCO)CCO` was 0.97; that for `O=[N+]([O-])c1ccc(N(CCO)CCO)c2c1no[n+]2[O-]` was 0.0367 (active).
The same measure for `CCNC(=O)[C@H]1O[C@@H](n2cnc3c(N)ncnc32)[C@H](O)[C@@H]1O`: 0.996.
For the molecule `Cc1nc2c(=O)n(C)c(=O)nc-2n(C)n1`, the relative growth was 0.0393 (active).
The value for `CCn1cc(C(=O)[O-])c(=O)c2cc3c(cc21)OCO3.[K+]` was 0.0482 (active).
For the molecule `NC(=O)c1cn([C@H]2O[C@@H](CO)[C@H](O)[C@@H]2O)c2ncnc(N)c12`, the relative growth was 0.892.
The same measure for `C[CH2][Hg][S]c1ccccc1C(=O)[O-].[Na+]`: 0.0484 (active); for `O=C1[O][SbH]23[O]C(=O)[C@H]([O]2)[C@H]2[O][SbH]4([O]C(=O)[C@H]([O]4)[C@H]1[O]3)[O]C2=O`: 0.313.
The value for `CC(C)C[C@@H]1C(=O)N2CCC[C@@H]2[C@]2(O)O[C@@](NC(=O)[C@@H]3C=C4c5cccc6[nH]cc(c56)C[C@@H]4N(C)C3)(C(C)C)C(=O)N12` was 1.04.
The same measure for `CC=C1CC(C)C(O)(CO)C(=O)OCC2=CCN3CCC(OC1=O)C23` (stereo unspecified): 1.04.
On to `CC(=O)N1CCCC[C@]12CCNC2`, for which the relative growth is 0.984.
For the molecule `CC12CCC3C(CCC4CC(=O)CCC43C)C1CCC2=O` (stereo not drawn) ["5alpha-ANDROSTAN-3,17-DIONE"], the relative growth is 0.862.
Take `CC1(C)C(=O)C=CC2(C)C1=C(O)C(=O)C1(C)C2CCC2(C)C(c3ccoc3)CC3OC321` (stereo unspecified): the relative growth is 1.07.
The value for `CO[C@H]1[C@@H](O)C[C@@H](O[C@H]2[C@@H](O)C[C@@H](O[C@H]3[C@@H](O)C[C@@H](O[C@H]4CC[C@@]5(C)[C@@H](CC[C@H]6[C@@H]5C[C@@H](O)[C@@]5(C)[C@H](C7=CC(=O)OC7)CC[C@@]65O)C4)O[C@@H]3C)O[C@@H]2C)O[C@@H]1C` was 1.
The value for `CN1C(=O)[C@]23CC4=CC=C[C@H](O)[C@H]4N2C(=O)[C@@]1(CO)SS3` was 0.0665 (active).
The value for `CCC(N)C(O)c1ccc(O)c(O)c1.Cl` (stereo unspecified) was 0.99; that for `CC(=O)OC1CC(OC2C(O)CC(OC3C(O)CC(OC4CCC5(C)C(CCC6C5CC(O)C5(C)C(C7=CC(=O)OC7)CCC65O)C4)OC3C)OC2C)OC(C)C1OC1OC(CO)C(O)C(O)C1O` (stereo unspecified) was 0.995.
With `COP(=S)(OC)Oc1cc(Cl)c(Cl)cc1Cl`, the relative growth was 0.0496 (active).
The same measure for `O=[N+]([O-])C(Br)(CO)CO`: 0.0475 (active); for `C=C(C)[C@@H]1CCC(C)=C[C@H]1c1c(O)cc(CCCCC)cc1O`: 1.01.
The value for `CCOCC(=O)N1CC[C@H]2CNC[C@H]21` was 0.983; that for `CC1=C(O)C(=O)C=C2C1=CC=C1C2(C)CCC2(C)C3CC(C)(C(=O)O)CCC3(C)CCC12C` (stereo unspecified) was 1.02.
The value for `CC[C@@H](C)NC=C1C(=O)NC(=O)NC1=O` was 1.01; that for `CN(C)[C@@H]1C(=O)[C@H](C(N)=O)C(=O)[C@@]2(O)C(=O)[C@@H]3C(=O)c4c(O)cccc4[C@@](C)(O)[C@H]3C[C@@H]12` was 0.182 (active); that for `Cc1c(N)nc([C@H](CC(N)=O)NC[C@@H](N)C(N)=O)nc1C(=O)N[C@H](C(=O)N[C@@H](C)[C@H](O)[C@@H](C)C(=O)N[C@@H](C(=O)NCCc1nc(-c2nc(C(=O)NCCC[S+](C)C)cs2)cs1)[C@@H](C)O)[C@@H](O[C@H]1O[C@H](CO)[C@H](O)[C@@H](O)[C@H]1O[C@H]1O[C@H](CO)[C@@H](O)[C@H](OC(N)=O)[C@@H]1O)c1cnc[nH]1` was 0.0324 (active).
Take `Cc1c(N)nc([C@H](CC(N)=O)NC[C@@H](N)C(N)=O)nc1C(=O)N[C@H](C(=O)N[C@@H](C)[C@H](O)[C@@H](C)C(=O)N[C@@H](C(=O)NCCc1nc(-c2nc(C(=O)NCCC[S+](C)C)cs2)cs1)[C@@H](C)O)[C@@H](O[C@H]1O[C@H](CO)[C@H](O)[C@@H](O)[C@H]1O[C@H]1O[C@H](CO)[C@@H](O)[C@H](OC(N)=O)[C@@H]1O)c1c[nH]cn1`: the relative growth was 0.0355 (active).
On to `CO[C@@H]1C[C@@H](C[C@H]2CC[C@H](C)[C@H]([C@@H](C)C(=O)O)O2)O[C@]2(O[C@](C)([C@H]3CC[C@@](C)([C@H]4O[C@@H]([C@H]5O[C@@](O)(CO)[C@H](C)C[C@@H]5C)C[C@@H]4C)O3)C[C@H]2C)[C@@H]1C`, for which the relative growth is 0.945.
The same measure for `CC(C)C12OC1C1OC13C1(C)CCC4=C(COC4=O)C1CC1OC13C2O` (stereo unspecified): 0.947; for `O=C([O-])Cc1ccccc1.[Na+]`: 0.934; for `CC1OC(OC2C=C3CCC4C(CCC5(C)C(c6ccc(=O)oc6)CCC45O)C3(C)CC2)C(O)C(O)C1O` (stereo unspecified): 0.977.
The value for `CNc1ccc2oc(C[C@H]3O[C@@]4(CC[C@H]3C)O[C@H]([C@H](C)C(=O)c3ccc[nH]3)[C@H](C)C[C@H]4C)nc2c1C(=O)O` was 0.962; that for `CN(C)C(=O)[C@]1(Cc2ccccc2CN=[N+]=[N-])N=C(c2ccc(OCCCO)cc2)O[C@@H]1c1ccccc1N=[N+]=[N-]` was 1.02; that for `Cn1ncnc2c(=O)n(C)c(=O)nc1-2` was 0.0341 (active).
The value for `NCCc1cccc2ccccc12` was 1; that for `C[C@@H]1CC[C@@]2(OC1)O[C@H]1C[C@H]3[C@@H]4CC=C5C[C@@H](O[C@@H]6O[C@H](CO)[C@@H](O[C@@H]7O[C@@H](C)[C@H](O)[C@@H](O)[C@H]7O)[C@H](O)[C@H]6O[C@@H]6O[C@@H](C)[C@H](O)[C@@H](O)[C@H]6O)CC[C@]5(C)[C@H]4CC[C@]3(C)[C@H]1[C@@H]2C` was 0.913.
